23 compounds from PubChem BioAssay (NCATS) can be followed below.

Records with an inconclusive call do not appear. A number with no mark means an inactive call. Activity calls are given as the source filed them. Calls follow the shape of the dose curve; as a rule, active = well fitted inhibition curve with a large enough effect; inconclusive = small, poorly fitted or top-dose-only effect; inactive = flat fitted curve, though single readings scatter.

Common to all, as to experiment: Cytotoxic Profiling of Annotated Libraries Using Quantitative High-Throughput Screening (AID 1296008); also: nearly all actives have a fitted effect of over 60% in size
Holding throughout (details): Five cell lines viability, CellTiter-Glo ATP luminescence, 48-72 h; max response: active compounds read low
(In general: ATP-based viability assays read luminescence as a measure of living cells.)

The subject of one test is HaCat. In outline:
(§1)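 Cells exposed to compounds for 48 or 72 hr at 37 degrees Celsius. Viability read as ATP-coupled luminescence with CellTiter-Glo after 10 min at room temperature.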

The subject of the next test is KB-3-1. The method, boiled down: as §1
A further test concerns NIH3T3. In outline:
as §1
% is scaled to controls: 0 for no effect and ±100 for the full control effect; potency is read from the fitted curve at half-maximal effect.

As for `O=[N+]([O-])c1cccc2[nH]c(CNc3nc(N4CCOCC4)nc4c3ncn4-c3ccsc3)nc12`, the values for the Potency in the test on HaCat, in the test on KB-3-1 and in the test on NIH3T3 were 461 nM (active), 164 nM (active) and 259 nM (active), respectively.

On to `Cc1cc(Cl)ccc1COc1ccnn1-c1cc(C(=O)O)ccn1`, for which the values for the max response in the test on HaCat and in the test with NIH3T3 were -5.14% and 0.276%, respectively. The call in the test with KB-3-1 was inactive.

`COc1cc(NC(=O)Nc2cccc(CNC(=O)O[C@H]3CCOC3)c2)ccc1-c1cnco1`: the max response in the test on HaCat was -5.46%. In addition, the Potency in the test on KB-3-1 was 4110 nM (active); in the test with NIH3T3, 3660 nM (active).

Consider `COc1cc(N2CCC(N3CCN(C)CC3)CC2)ccc1Nc1ncc(Cl)c(-c2c[nH]c3ccccc23)n1`, for which the Potency in the test with HaCat was 3660 nM (active); in the test with KB-3-1, 4610 nM (active); in the test on NIH3T3, 1460 nM (active).

Take `CC(c1ncncc1F)C(O)(Cn1cncn1)c1ccc(F)cc1F` (centres undefined): the max response in the test with HaCat is -2.25%; in the test on KB-3-1, 0.345%; in the test on NIH3T3 it was -5.84%.

With `C=C(CO)C12OC1C1(C)C(=CC2=O)C(O)C(O)CC1C` (centres undefined), the max response was -9.32% in the test on HaCat, 3.94% in the test with KB-3-1 and -6.8% in the test on NIH3T3.

Turning to `CCc1cnn2c(NCc3ccc[n+]([O-])c3)cc(N3CCCCC3CCO)nc12` (centres undefined), the Potency is 46.1 nM (active) with HaCat, 9.2 nM (active) with KB-3-1 and 65.1 nM (active) in the test on NIH3T3.

As to `OCCc1ccc(O[C@@H]2O[C@H](CO)[C@@H](O)[C@H](O)[C@H]2O)cc1`, the max response in the test on HaCat is -3.11%; in the test on KB-3-1 it was -1.98%; in the test with NIH3T3, 2.39%.

With `c1ccc(-c2ncc(CN3CCN(c4ncccn4)CC3)[nH]2)cc1`, the max response in the test on HaCat is 0.273%; in the test with KB-3-1 it was -2.29%; with NIH3T3, -1.52%.

As for `COc1c2c(c(C)c3c1C(=O)OC3)O[C@@]1(C)CCC3(C(C)(C)O)OC(=O)CC[C@]3(C)[C@H]1C2` (some centres undefined), the max response with HaCat was -17.1%; in the test with NIH3T3 it was -21.1%. In addition, the result with KB-3-1 was inactive.

Regarding `O=C(Nc1ccccc1-c1cn2c(CN3CCNCC3)csc2n1)c1ccc2ccccc2n1`, the figures for the max response in the test with HaCat, with KB-3-1 and in the test with NIH3T3 were -14.7%, 2.25% and 4.15%, respectively.

On to `C=C1CC[C@@H]2[C@@](C)(CO[C@@H]3O[C@H](CO)C(O)[C@H](O)C3O)[C@H](O)CC[C@@]2(C)[C@@H]1CC/C(C)=C/CO` (some centres undefined), for which the max response is -3.82% in the test on HaCat and -10.1% with NIH3T3. Moreover, the call with KB-3-1 was inactive.

For the compound `CC1(C(=O)O)CCCC2(C)C3CCC4CC3(CCC12)CC4=O` (centres undefined), the max response in the test with HaCat is 2.83%; with KB-3-1, -1.11%; in the test on NIH3T3, -6.02%.

As to `COC(=O)c1ccccc1O[C@@H]1O[C@H](CO)[C@@H](O)[C@H](O)[C@H]1O[C@@H]1O[C@@H](C)[C@H](O)[C@@H](O)[C@H]1O`, the max response in the test on HaCat is -1.51%; with KB-3-1 it was 3.4%; in the test with NIH3T3, 0.854%.

With `O=C(CCc1nnc2n(Cc3ccc(Cl)cc3)c(=O)c3ccccc3n12)NCCC1=CCCCC1`, the max response was 3.41% in the test with HaCat, -11.9% in the test with KB-3-1 and 1.28% with NIH3T3.

Consider `COc1cc(O)cc(/C=C/c2ccc(O[C@@H]3O[C@H](CO)[C@@H](O)[C@H](O)[C@H]3O)cc2)c1`, for which the max response in the test with HaCat was 0.534%; in the test with NIH3T3, 4.58%. The result in the test on KB-3-1 was inactive.

As to `COc1ccc(CNC(=O)c2cc(-c3cncc(C)c3)ncc2-c2nccs2)nc1OC`, the max response was -36.2% in the test on HaCat and -26.3% with NIH3T3. Moreover, in the test on KB-3-1, the result was inactive.

For the compound `Cc1ccccc1CN1C2=NCCN2C(=O)C2=C1CCN(Cc1ccccc1)C2`, the max response was -42.7% in the test with HaCat, -23.4% in the test with KB-3-1 and -0.888% with NIH3T3.

Regarding `COc1ccc(N2CCOCC2)c2sc(NC(=O)N3CCC(C)(O)CC3)nc12`, the max response in the test with HaCat is 3.93%; in the test with NIH3T3 it was -12%. In addition, the outcome in the test on KB-3-1 was inactive.

As for `CC(=O)OC1C(c2ccccc2)CCC(c2ccccc2)C1OC(C)=O` (centres undefined), the max response in the test on HaCat is 3.27%; with KB-3-1, 7.87%; in the test with NIH3T3, 0.126%.

With `COc1cc2c(cc1O)CC[C@H]1[C@@H]2CC[C@]2(C)[C@H](O)CC[C@@H]12`, the Potency is 580 nM (active) with HaCat, 1640 nM (active) in the test with KB-3-1 and 820 nM (active) in the test with NIH3T3.

Turning to `CC1(C)CC[C@]2(C(=O)O[C@@H]3O[C@H](CO[C@@H]4O[C@H](CO)[C@@H](O)[C@H](O)[C@H]4O[C@@H]4O[C@H](CO)[C@@H](O)[C@H](O)[C@H]4O)[C@@H](O)[C@H](O[C@@H]4O[C@H](CO)[C@@H](O)[C@H](O)[C@H]4O)[C@H]3O)CC[C@]3(C)C(=CCC4[C@@]5(C)CC[C@@H](O)[C@@](C)(C(=O)O[C@@H]6O[C@H](CO)[C@@H](O)[C@H](O)[C@H]6O)C5CC[C@]43C)[C@@H]2C1` (some centres undefined), the max response in the test on HaCat is -7.02%; with NIH3T3 it was 1.8%. For the same compound, in the test with KB-3-1, the outcome was inactive.

Take `CC[C@H](NC(=O)[C@H](CS(=O)(=O)CC1CC1)N[C@@H](c1ccc(F)cc1)C(F)(F)F)C(=O)C(=O)NC1CC1`: the max response is -1.21% with HaCat, 3.82% in the test with KB-3-1 and -16% in the test with NIH3T3.
